In PubChem BioAssay (NCATS):
Records with an inconclusive call do not appear. Where a call stands in place of a potency, no number is given. The source made the active and inactive calls. Unless noted, the call rests on the fitted dose curve; in most records, active means well fitted inhibition curve with a large enough effect; inconclusive means small, poorly fitted or top-dose-only effect; inactive means flat fitted curve, though single readings scatter.

Experiments:
[1] = S16 Schwann cell PMP22 intronic element beta-lactamase assay (AID 624044; calls by dose curve; further: nearly all actives have a fitted effect of over 15% in size)
Outline: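 Beta-lactamase reporter under a PMP22 intronic regulatory element in stable S16 rat Schwann cells; 24 h compound exposure. 460 nm blue signal normalized between DMSO (0%) and potassium clavulanate, with 535 nm FRET tracking viability; curves classed by r2 and response.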

[2] = system: 7G8; assay: qHTS profiling for inhibitors of Plasmodium falciparum proliferation (AID 504749); further: nearly all actives have a fitted effect of over 60% in size; further: potency means the concentration at half of the fitted maximal effect; conditions: P. falciparum in erythrocytes, SYBR Green DNA, 72 h; series mostly up to 12.8 µM
Outline: (§1)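 In a 72 h erythrocytic culture (37 C, humidified, 5% CO2) at 2.5% hematocrit and 0.3% starting parasitemia, compounds were tested; SYBR Green I in detergent lysis buffer stained parasite DNA overnight.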

[3] = system: DIV14; assay: as above; conditions: P. falciparum in erythrocytes, SYBR Green DNA, 72 h; series mostly up to 12.8 µM
Outline: as §1

[4] = system: DIV17; assay: as above; conditions: P. falciparum in erythrocytes, SYBR Green DNA, 72 h; series mostly up to 12.8 µM
Outline: as §1

[5] = system: DIV30; assay: as above; conditions: P. falciparum in erythrocytes, SYBR Green DNA, 72 h; series mostly up to 12.8 µM
Outline: as §1

[6] = system: HB3; assay: as above; conditions: P. falciparum in erythrocytes, SYBR Green DNA, 72 h; series mostly up to 12.8 µM
Outline: as §1

[7] = system: PAD; assay: as above; conditions: P. falciparum in erythrocytes, SYBR Green DNA, 72 h; series mostly up to 12.8 µM
Outline: as §1

[8] = system: TAB113; assay: as above; conditions: P. falciparum in erythrocytes, SYBR Green DNA, 72 h; series mostly up to 12.8 µM
Outline: as §1

[9] = system: AA1029; assay: as above; conditions: P. falciparum in erythrocytes, SYBR Green DNA, 72 h; series mostly up to 12.8 µM
Outline: as §1

[10] = system: CP185; assay: as above; conditions: P. falciparum in erythrocytes, SYBR Green DNA, 72 h; series mostly up to 12.8 µM
Outline: as §1

[11] = system: CP201; assay: as above; conditions: P. falciparum in erythrocytes, SYBR Green DNA, 72 h; series mostly up to 12.8 µM
Outline: as §1

[12] = system: CP203; assay: as above; conditions: P. falciparum in erythrocytes, SYBR Green DNA, 72 h; series mostly up to 12.8 µM
Outline: as §1

[13] = system: CP286; assay: as above; conditions: P. falciparum in erythrocytes, SYBR Green DNA, 72 h; series mostly up to 12.8 µM
Outline: as §1

[14] = system: CP297; assay: as above; conditions: P. falciparum in erythrocytes, SYBR Green DNA, 72 h; series mostly up to 12.8 µM
Outline: as §1

[15] = system: CP325; assay: as above; conditions: P. falciparum in erythrocytes, SYBR Green DNA, 72 h; series mostly up to 12.8 µM
Outline: as §1

[16] = system: Dd2; assay: as above; conditions: P. falciparum in erythrocytes, SYBR Green DNA, 72 h; series mostly up to 12.8 µM
Outline: as §1

[17] = system: ECU; assay: as above; conditions: P. falciparum in erythrocytes, SYBR Green DNA, 72 h; series mostly up to 12.8 µM
Outline: as §1

[18] = system: P93_24; assay: as above; conditions: P. falciparum in erythrocytes, SYBR Green DNA, 72 h; series mostly up to 12.8 µM
Outline: as §1

[19] = system: TAB165; assay: as above; conditions: P. falciparum in erythrocytes, SYBR Green DNA, 72 h; series mostly up to 12.8 µM
Outline: as §1

[20] = system: W2; assay: as above; conditions: P. falciparum in erythrocytes, SYBR Green DNA, 72 h; series mostly up to 12.8 µM
Outline: as §1

Structure (SMILES)	Potency [1]	Potency [2]	Potency [3]	Potency [4]	Potency [5]	Potency [6]	Potency [7]	Potency [8]	Potency [9]	Potency [10]	Potency [11]	Potency [12]	Potency [13]	Potency [14]	Potency [15]	Potency [16]	Potency [17]	Potency [18]	Potency [19]	Potency [20]
CS(=O)(=O)c1ccc([C@H](O)[C@H](CO)NC(=O)C(Cl)Cl)cc1	inactive	inactive	inactive	inactive	inactive	inactive	inactive	inactive	–	–	–	–	–	–	–	–	–	–	–	–
CNC[C@H](O)c1ccc(OC(=O)C(C)(C)C)c(OC(=O)C(C)(C)C)c1	inactive	–	inactive	–	inactive	inactive	inactive	inactive	inactive	inactive	inactive	inactive	inactive	inactive	inactive	inactive	inactive	inactive	inactive	–
CC(=O)[C@@]1(O)CC[C@H]2[C@H]3C[C@@H](C)C4=CC(=O)C=C[C@]4(C)[C@@]3(F)[C@@H](O)C[C@]21C	inactive	–	inactive	inactive	inactive	inactive	inactive	inactive	inactive	inactive	inactive	inactive	inactive	inactive	inactive	inactive	inactive	inactive	inactive	–
O=C1O[C@H](CN2CCOCC2)CN1/N=C\c1ccc([N+](=O)[O-])o1	inactive	3550 nM (active)	inactive	inactive	inactive	–	–	–	–	–	inactive	inactive	–	inactive	inactive	–	–	–	–	–
CC(=O)N(C[C@@H](C)C(=O)O)c1c(I)cc(I)c(N)c1I	inactive	inactive	–	–	–	inactive	inactive	inactive	inactive	inactive	–	–	inactive	–	–	inactive	inactive	inactive	inactive	–
COc1ccc([C@@H]2CC(=O)c3c(O)cc(O[C@H]4O[C@@H](CO[C@H]5O[C@@H](C)[C@@H](O)[C@@H](O)[C@@H]5O)[C@@H](O)[C@@H](O)[C@@H]4O)cc3O2)cc1O	–	inactive	inactive	inactive	inactive	inactive	inactive	inactive	inactive	inactive	inactive	inactive	inactive	inactive	inactive	inactive	inactive	inactive	inactive	inactive
O=C(NC[C@@H](O)CO)c1c(I)c(C(=O)NC[C@@H](O)CO)c(I)c(N(CCO)C(=O)CO)c1I	–	inactive	inactive	inactive	inactive	inactive	inactive	inactive	inactive	inactive	inactive	inactive	inactive	inactive	inactive	inactive	inactive	inactive	inactive	inactive
CC1(C)O[C@@H]2C[C@H]3[C@H]4C[C@H](F)C5=CC(=O)CC[C@]5(C)[C@@H]4[C@H](O)C[C@]3(C)[C@]2(C(=O)CO)O1	inactive	–	inactive	inactive	inactive	inactive	inactive	inactive	inactive	inactive	inactive	inactive	inactive	inactive	inactive	inactive	inactive	inactive	inactive	inactive
O=C(Nc1ccccc1)OC[C@H](CN1CCCCC1)OC(=O)Nc1ccccc1	inactive	–	inactive	inactive	inactive	inactive	inactive	inactive	inactive	inactive	inactive	inactive	inactive	inactive	inactive	inactive	inactive	inactive	inactive	–
CC[N+](CC)(CC)CC[C@](O)(c1ccccc1)C1CCCCC1	inactive	inactive	–	inactive	inactive	–	inactive	inactive	inactive	inactive	inactive	inactive	–	inactive	inactive	inactive	inactive	inactive	inactive	–
CO[C@H]1[C@H](O[C@H]2O[C@@H](C)[C@@H](O[C@@H]3C[C@](C)(O)[C@H](OC(=O)CC(C)C)[C@H](C)O3)[C@@H](N(C)C)[C@@H]2O)[C@@H](CC=O)C[C@@H](C)[C@@H](O)/C=C\C=C/C[C@@H](C)OC(=O)C[C@H]1OC(C)=O	inactive	–	–	–	–	–	–	inactive	–	–	–	–	–	–	–	1410 nM (active)	–	–	–	1610 nM (active)
CN1C(=O)C[C@H](c2ccccc2)C1=O	inactive	inactive	inactive	inactive	inactive	inactive	inactive	–	inactive	–	inactive	inactive	inactive	inactive	inactive	inactive	inactive	inactive	inactive	inactive
CC(=O)OCC(=O)[C@@]1(O)CC[C@@H]2[C@H]3CCC4=CC(=O)C=C[C@]4(C)[C@]3(F)[C@@H](O)C[C@@]21C	inactive	inactive	inactive	inactive	inactive	inactive	inactive	inactive	inactive	inactive	inactive	inactive	inactive	inactive	inactive	inactive	inactive	inactive	inactive	inactive
C[N+]12CCC(CC1)[C@@H](OC(=O)C(O)(c1ccccc1)c1ccccc1)C2	–	inactive	–	–	–	inactive	inactive	inactive	inactive	inactive	–	–	inactive	inactive	inactive	inactive	inactive	inactive	inactive	inactive
C=CCOc1ccccc1OC[C@H](O)CNC(C)C	inactive	inactive	inactive	inactive	inactive	inactive	inactive	inactive	inactive	inactive	inactive	inactive	inactive	–	inactive	–	inactive	inactive	–	1140 nM (active)
CC[C@@H]1OC(=O)[C@H](C)[C@H](O[C@@H]2C[C@](C)(OC)[C@H](O)[C@H](C)O2)[C@H](C)[C@H](O[C@@H]2O[C@@H](C)C[C@@H](N(C)C)[C@@H]2O)[C@](C)(O)C[C@H](C)C(=NOCOCCOC)[C@H](C)[C@H](O)[C@]1(C)O	inactive	inactive	inactive	inactive	inactive	inactive	inactive	inactive	inactive	inactive	inactive	inactive	inactive	–	inactive	–	inactive	inactive	inactive	–
CO[C@]1(NC(=O)C2SC(=C(C(N)=O)C(=O)O)S2)C(=O)N2C(C(=O)O)=C(CSc3nnnn3C)CS[C@H]21 (stereo not given in full)	inactive	inactive	inactive	inactive	inactive	inactive	inactive	inactive	inactive	inactive	inactive	inactive	inactive	inactive	inactive	inactive	inactive	–	inactive	inactive
NS(=O)(=O)c1cc2c(cc1Cl)N[C@@H](CC1CCCC1)NS2(=O)=O	–	inactive	inactive	inactive	inactive	inactive	inactive	inactive	inactive	inactive	inactive	inactive	inactive	inactive	inactive	inactive	inactive	inactive	inactive	inactive
CN(C)CCn1nnnc1SCC1=C(C(=O)O)N2C(=O)[C@@H](NC(=O)Cc3csc(N)n3)[C@@H]2SC1	inactive	3550 nM (active)	–	–	–	–	–	–	inactive	inactive	inactive	inactive	inactive	inactive	inactive	inactive	–	–	–	6420 nM (active)
NC(=O)N[C@H]1NC(=O)NC1=O	inactive	inactive	inactive	inactive	inactive	inactive	inactive	inactive	inactive	inactive	inactive	inactive	inactive	inactive	inactive	inactive	inactive	inactive	inactive	inactive
CC(C)(C)NC[C@H](O)COc1cccc2c1CCC(=O)N2	inactive	inactive	inactive	inactive	inactive	inactive	inactive	inactive	inactive	inactive	inactive	inactive	inactive	inactive	inactive	inactive	inactive	inactive	inactive	inactive
C[C@@]12CC[C@H]3[C@@H](CCC4=CC(=O)CC[C@]43C)[C@H]1CC[C@H]2C(=O)CO	inactive	inactive	–	inactive	inactive	inactive	–	–	inactive	inactive	inactive	–	inactive	inactive	inactive	inactive	–	inactive	–	inactive
C[C@@H]1Cc2ccccc2N1NC(=O)c1ccc(Cl)c(S(N)=O)c1 (stereo not given in full)	–	–	inactive	inactive	inactive	inactive	inactive	inactive	inactive	inactive	inactive	inactive	inactive	inactive	–	inactive	inactive	inactive	inactive	inactive
